The subject of the assay is HL-60(TB) leukemia. Briefly: NCI-60 one-dose screen, 48 h (100 = growth as untreated, 0 = no growth, -100 = all killed). The conditions noted are these: 10 µM unless noted.

The record followed here is PubChem BioAssay (NCI).

Structures are written as SMILES. The panel holds about 83,000 compounds, 20% with a hit somewhere; the sample as a whole holds those more often.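 Compound tested at a single concentration for 48 hours in 96-well plates; a percent growth value below 10 was scored as active.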 Unmarked numbers belong to inactive results. Active and inactive are the calls of the source.

Take `Fc1[nH]nc2ccc([C@@H]3Nc4ccc5[nH]ncc5c4[C@H]4C5CCC(C5)[C@@H]34)cc12` (some centres undefined): the growth is 14.4%. For the molecule `CC(=O)OC1CC2CCC1(C)C2(C)C` (centres undefined), the growth was 103%.

As to `COc1ccc2c3c(ccc2c1)C(=O)/C(=C\O)CC3`, the growth is 75.1%. On to `COc1c(O[C@@H]2OC(CO)[C@H](O)[C@H](O)C2O)cc2oc3cc(O)c(CC=C(C)C)c(O)c3c(=O)c2c1CC=C(C)C` (some centres undefined), for which the growth was 94.4%. As for `COc1ccc(NC2=C(I)C(=O)c3ncccc3C2=O)cc1`, the growth is -47.5% (active). As to `Cc1cc(Cl)nc(N(CCCNc2ccnc3cc(Cl)ccc23)Cc2ccco2)n1`, the growth was -35.9% (active). In the case of `CCOc1c(OC)cc2c(c1O)C(=O)N[C@@H]1[C@@H](O)[C@@H](O)[C@H](O)C[C@@H]21`, the growth was 100%. On to `COc1ccc(CCN2C(=O)/C(=C/c3ccc(C4Oc5ccccc5C5CC(c6cccc(OC)c6)=NN54)cc3)SC2=S)cc1` (centres undefined), for which the growth is 99.5%. As for `N#C/C(=C/C=C/c1cccc(Cl)c1)S(=O)c1ccccc1` (centres undefined), the figure is -18.9% (active); as for `CCCc1cc(=O)n2c(C(=O)Nc3cccc(C(=O)OCC)c3)c(C(=O)Nc3ccc(F)cc3)sc2n1`, 73.6% [30 µM]; as for `Cc1c(C(=O)O)nnn1-c1nccs1`, 95.5%.

Take `COc1cc2ncnc(Nc3ccc(S(=O)(=O)Nc4cc(C)on4)cc3)c2cc1OCCCN1CCN(c2ccc([N+](=O)[O-])cc2)CC1`: the growth was 118%. In the case of `O=C(O)c1ccc(NC(=O)c2ccc(-c3cccc([N+](=O)[O-])c3)o2)cc1`, the growth is 105%. As for `O=c1oc2ccc(I)cc2c(=O)n1-c1ccc(F)cc1F`, the figure is -4.05% (active). With `COc1ccc(-c2cc(-c3ccc(Cl)cc3)c(C#N)c(=O)n2Cc2ccc(C(=O)Nc3ccccc3N)cc2)cc1`, the growth was 84.7%. As for `CC1(C)OC2=C(CC1Br)C(=O)C(=O)c1ccccc12` (centres undefined), the figure is -8.14% (active). As for `Cn1cc(-c2csc(-c3cn(CCOC(N)=O)c4ccccc34)n2)c2cccnc21`, the figure is 86.9%; as for `NC(=O)Nc1cc(-c2cccc(F)c2)sc1C(=O)N[C@H]1CCCNC1`, -29.9% (active).

On to `CCN1C(=O)N(CC)C2Nn3c(s/c(=C4\C(=O)N(CC(C)C)c5ccccc54)c3=O)=NC21` (centres undefined), for which the growth was 18.9%. As to `Cc1ccc(-c2csc3nc(C)c(CCCl)c(=O)n23)cc1`, the growth was 107%. As for `COc1cc(CO)cc2cc3ccccc3nc12`, the figure is 101%. As for `COc1cc(-c2nc(SCC(=O)Nc3ccc(C(C)=O)cc3)[nH]c(=O)c2C#N)cc(OC)c1OC`, the figure is -54.3% (active); as for `CCCCCCCCCCCCCCCCCC(=O)OCCCCCCCCCCCCC`, 112%. As for `CCCCCC(=O)Oc1ccc(/C(=C(/C)Cc2ccc(OC)cc2)c2ccc(OCCCN(C)C)cc2)cc1`, the figure is 62%; as for `COC(=O)[C@H](Cc1cn(C)cn1)NC(=O)[C@@H](NC(=O)Nc1cc(C(F)(F)F)cc(C(F)(F)F)c1)C(C)(C)C`, -56.2% [100 µM] (active). On to `COc1cc(C2Nc3ccccc3S2)cc(CN2CCOCC2)c1O` (centres undefined), for which the growth was 80.6%. Consider `COC(=O)c1c(C)c2n(c1C)C(=O)C(c1ccccc1)=C2`, for which the growth was 67%. For the molecule `CCN(CC)CCOC(=O)c1ccc(NC(=O)Nc2cccc(Cl)c2)cc1`, the growth is 103%. In the case of `COc1cc2c(Nc3ccc(S(N)(=O)=O)cc3)ncnc2c(OC)c1OC`, the growth is 91.5%. As for `COc1cc2ncn3c(=O)c4c5c(sc4nc3c2cc1OC)CCCCC5`, the figure is 100%; as for `O=C1CC23OC(C(O)c4ccccc4N12)C1C(c2ccccc2)=NOC13` (centres undefined), 8.01% (active). As for `CCn1c2ccc(O)cc2c2c(C)c3c[n+](C)ccc3c(C)c21`, the figure is 95.5%. On to `CS(=O)/C(C#N)=C\C=C\c1cccc(Cl)c1` (centres undefined), for which the growth is -1.97% (active). As for `COc1cc(OC)cc(N2CCN(C(=O)Nc3nc4cc(F)ccc4nc3OC)CC2)c1`, the figure is -17% (active); as for `CS(=O)(=O)Nc1cc(-c2ccc3ncnc(Nc4ccc5c(cnn5Cc5ccncc5)c4)c3c2)cnc1Cl`, 15.4%. As for `CCCCCC(=O)OCc1ccccc1`, the figure is 89.4%; as for `CCCCSc1ncnc2c1ncn2C1CCCCO1` (centres undefined), 90.4%.

Regarding `Cc1cc(N2CCOCC2)nc(N(CCNc2ccnc3cc(Cl)ccc23)Cc2cccs2)n1`, the growth is -63.2% (active). In the case of `NC(=O)c1c(NC(=O)/C=C/c2cccs2)sc2c1CCC(=O)C2`, the growth was 2.8% (active).
